High-throughput results from PubChem BioAssay.
TMEM16A act: TMEM16A chloride channel activators or potentiators, primary screen, cell-based, HTS; HEK293 TMEM16A/YFP-H148Q/I152L, iodide quench fluorescence; stronger effect = lower value; B-score at 10 µM; actives 0.3% (n = 340,000); AID 623877, 2012;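 active means fluorescence-ratio B-score plate-corrected deviation score at least 3 library SD below zero, with starting fluorescence score within 5 deviations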;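 further: channel opened by trigger with iodide after compound preincubation; score built on the fluorescence ratio of max minus min over baseline; more negative score means more quench and so TMEM16A activation or potentiation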
Target sequence (Q8BHY3 whole entry, looked up): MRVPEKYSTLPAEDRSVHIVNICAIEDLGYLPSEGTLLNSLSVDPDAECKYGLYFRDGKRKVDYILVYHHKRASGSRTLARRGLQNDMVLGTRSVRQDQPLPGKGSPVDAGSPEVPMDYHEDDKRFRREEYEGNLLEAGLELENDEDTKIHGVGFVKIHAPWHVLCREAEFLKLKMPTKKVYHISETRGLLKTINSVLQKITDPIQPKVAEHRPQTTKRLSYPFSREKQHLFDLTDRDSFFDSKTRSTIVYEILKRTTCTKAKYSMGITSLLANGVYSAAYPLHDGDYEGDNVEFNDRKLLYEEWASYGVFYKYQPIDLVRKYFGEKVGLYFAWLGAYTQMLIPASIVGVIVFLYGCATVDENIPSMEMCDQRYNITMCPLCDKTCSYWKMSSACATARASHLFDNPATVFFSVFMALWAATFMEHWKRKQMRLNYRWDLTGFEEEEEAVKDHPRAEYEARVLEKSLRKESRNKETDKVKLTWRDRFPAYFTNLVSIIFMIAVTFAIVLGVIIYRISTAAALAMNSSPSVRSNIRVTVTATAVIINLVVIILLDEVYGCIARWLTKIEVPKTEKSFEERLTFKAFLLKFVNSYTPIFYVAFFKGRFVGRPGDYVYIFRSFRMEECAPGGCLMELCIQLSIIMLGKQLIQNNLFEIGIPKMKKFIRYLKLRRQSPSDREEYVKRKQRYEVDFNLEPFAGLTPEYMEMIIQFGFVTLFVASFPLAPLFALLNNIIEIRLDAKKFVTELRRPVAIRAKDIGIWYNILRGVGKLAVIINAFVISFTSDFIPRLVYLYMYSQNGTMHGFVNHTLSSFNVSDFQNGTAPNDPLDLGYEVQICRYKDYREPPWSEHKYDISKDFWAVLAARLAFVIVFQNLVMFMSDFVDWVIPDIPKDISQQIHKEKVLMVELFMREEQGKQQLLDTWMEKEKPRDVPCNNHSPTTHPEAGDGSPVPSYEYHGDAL
ANO1 block: TMEM16A chloride channel inhibitors, primary screen, cell-based, HTS; HEK293 TMEM16A/YFP iodide influx fluorescence, ionomycin; normalized B-score (activity score, 25-100; higher = stronger inhibition) at 10 µM; actives 1.2% (n = 310,000); AID 588511, 2011;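 active means ratio plate-corrected score three or more library SD toward inhibition, starting fluorescence score within five deviations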;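 further: score derived from kinetic fluorescence span divided by baseline fluorescence per well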
CHT allo act: CHT positive allosteric modulators, primary screen, cell-based, membrane potential dye, choline EC20 | CHT-expressing cells; stronger effect = higher value; LV-AA mutant CHT in HEK293 cells | AID 488977, 2010 | High affinity choline transporter 1 (Homo sapiens), Q9GZV3 | actives 0.49% (n = 310,000) | B-score at 10 µM;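 active means initial fluorescence not abnormally high and integrated response B-score, plate-corrected, over 3 SD above library mean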
CHT inh: inhibitors of human choline transporter CHT | High affinity choline transporter 1 (Homo sapiens), Q9GZV3 | CHT-expressing cells, membrane potential dye, choline response; stronger effect = lower value | B-score at 10 µM | actives 0.86% (n = 310,000);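 active means B-score over 3 SD under the library average, and starting fluorescence ratio not unusually high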;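 further: choline stimulus applied at its EC90 after an EC20 pre-addition; B-score computed on integrated fluorescence ratio after choline addition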
Numbers without * were called inactive; i = inactive; · = no result shown. The list is not random: actives were taken first. Their share in the collection is about 2.4%.

SMILES | TMEM16A act | ANO1 block | CHT allo act | CHT inh
CCOC(=O)c1c(CSc2ccc(CC)cc2)oc2ccc(O)c(CN(C)C)c12 | i | 100* | i | i
Cc1ccc(NC(=O)CSc2nc3ccccc3c(=O)n2CCCN2CCCCC2)cc1Cl | i | i | i | i
O=C1C(=O)N(CCCc2ccccc2)c2ccccc21 | i | i | i | i
Oc1ccc(NCc2cccc(OCc3ccc(F)cc3)c2)cc1 | i | 25* | i | i
CCOc1ccc(S(=O)(=O)N(C)c2ccc(OCC(=O)Nc3ccccc3F)cc2)cc1 | i | · | · | ·
CCCC(NC(=O)CCc1c(C)c2cc3c4c(oc3c(C)c2oc1=O)CCCC4)C(=O)O (stereo not given) | i | i | i | i
Cc1cc(C)nc(N2CCC(CNC(=O)CCc3ccccc3)CC2)n1 | -7.7* | i | i | i
O=C(NNC(=O)c1ccccc1F)C1=NN(c2ccccc2)C(=O)CC1 | i | i | i | i
O=C(CSc1nnc(CNC(=O)c2cccs2)o1)Nc1ccccc1F | i | i | i | i
COc1cccc(NC(=O)C(C)Sc2nnc(C3CC3)n2C2CC2)c1 (stereo not given) | -32* | · | · | ·
O=C(COC(=O)C1CC2CCCC(C1)C2=O)Nc1cccc(F)c1 (stereo not given) | i | · | · | ·
Nc1nc(N2CCOCC2)n[nH]1 | i | · | · | ·
O=C(O)C1CCCCN1C(=O)c1ccc(S(=O)(=O)N2CCCCCC2)cc1 (stereo not given) | i | · | · | ·
CSc1ccc(/C=C/C(=O)NC(=O)c2ccccc2O)cc1 | i | 25* | i | i
c1ccc2c(c1)CCN2CCN1CCc2ccccc21 | -17* | i | i | i
COc1cc(/C=N/N=C(N)N)ccc1OCc1ccc(Cl)cc1 | i | 100* | i | i
CCOC(=O)c1c(NC(=O)CCc2ccc(CC)o2)sc(C)c1C | i | i | i | i
CCN1C(c2ccccc2)C(C)C(=O)C(C)C1c1ccccc1 (stereo not given) | i | i | 8.6* | i
O=[N+]([O-])c1ccc(NC(=S)N2CCc3ccccc32)cc1 | i | 100* | i | i
CCN(CC)S(=O)(=O)c1cc([N+](=O)[O-])ccc1NNC(=O)Nc1ccc(Cl)c(Cl)c1 | i | 25* | i | i
CCCCCCCCCCn1c2c(c(=N)c3c1CCC3)CCC2 | i | 100* | 16* | i
COc1ccc(CNC(=O)c2cc(C)nc3ccccc23)cc1OC | -5.6* | i | i | i
Cc1cc(Cl)ccc1C(=O)C1CCCN(C(=O)c2cnsn2)C1 (stereo not given) | i | i | i | i
CCC(C(=O)N1CCC(C(N)=O)CC1)n1nc(C)n2c(cc3occc32)c1=O (stereo not given) | i | i | i | i
O=C(NCCCN1CCOCC1)c1ccc(NS(=O)(=O)c2cccc([N+](=O)[O-])c2)cc1 | i | i | i | i
SMILES | TMEM16A act | ANO1 block | CHT allo act | CHT inh
CCN(CC(=O)Nc1c(F)cccc1F)C(=O)CCNC(=O)c1ccco1 | i | · | · | ·
COc1ccccc1CNS(=O)(=O)c1ccc2c(c1)CC(C)N2C(=O)C1CCC1 (stereo not given) | i | 25* | i | i
C/C(N)=C(/C#N)C(=O)COC(=O)CC12CC3CC(CC(C3)C1)C2 | i | i | i | i
COc1ccccc1NS(=O)(=O)c1cc(NC(=S)Nc2cc(C)cc(C)c2)ccc1Cl | -5.6* | i | i | i
CCOC(=O)c1sc2nc(CSc3ccccc3)nc(N3CCC(C(N)=O)CC3)c2c1C | -5.8* | i | i | i
COc1ccc(C2CC(c3ccccc3)=NN2c2ccc(S(N)(=O)=O)cc2)cc1OC (stereo not given) | -6.1* | i | i | i
COc1ccc(C(=O)OCC(=O)Nc2cccc(S(=O)(=O)N3CCCCCC3)c2)cc1[N+](=O)[O-] | i | · | · | ·
O=C1Nc2cc(Cl)ccc2C1(N1CCNCC1)C(F)(F)F (stereo not given) | i | i | i | i
CC(C)(C)OC(=O)n1cc(C(=O)c2ccccc2O)cn1 | i | i | i | i
COc1cc(C(=O)NCc2nnc(SCC(=O)NCc3ccco3)o2)cc(OC)c1OC | i | i | i | i
C=CCSC1=C(C#N)C2(CCCCC2)C(C#N)C(=O)N1 (stereo not given) | i | i | i | i
O=C(COc1ccccc1)NNC(=S)NC(=O)c1ccc(Cl)cc1Cl | · | 25* | i | i
O=C(Nc1ccc(C(F)(F)F)cc1)N1CCN(C(=O)c2ccco2)CC1 | i | i | i | i
CC(NC(=O)C1CCCN1S(=O)(=O)c1cccc2nsnc12)c1ccccc1 (stereo not given) | i | i | i | i
O=C(Cc1cn2ccsc2n1)NCCc1ccc(F)cc1 | -49* | i | i | i
O=C(CSCc1ccc(Br)cc1)NCCc1ccccc1 | i | i | i | i
O=C(NCCC(=O)N1CCC2(CC1)NCCc1[nH]cnc12)c1cccc(C(F)(F)F)c1 | i | i | i | i
CC1CC(C)CN(C(=O)CCn2c(=O)oc3ccccc32)C1 (stereo not given) | i | i | i | i
COCCNC(=O)COc1ccc(Br)cc1Cl | i | 100* | i | i
O=[N+]([O-])c1c(Nc2ccc(O)cc2)cc(Cl)c2nonc12 | -8.3* | 100* | i | i
Cc1noc(C)c1C(=O)N1CCC(C(=O)c2ccccc2)CC1 | i | i | i | i
CCCCNC(=O)[C@H]1N2C(=O)c3c(ccc(OC)c3OC)C2SC1(C)C (stereo not given in full) | i | i | i | i
COc1ccc(Cl)cc1C(=O)NNC(=S)NC(=O)c1cc(-c2ccc(Cl)cc2)nc2ccccc12 | i | 100* | i | i
CCN(CC)S(=O)(=O)c1ccc(/C=C/C(=O)Nc2ccc(Br)cc2F)cc1 | i | 100* | i | i
O=C(CCNC(=O)C1CCN(S(=O)(=O)c2ccccc2)CC1)NCc1ccncc1 | -28* | i | i | i
Cc1ccc(Cn2c(=N)n(CC(=O)c3ccccc3)c3ccccc32)cc1 | i | 25* | i | i
CCOC(=O)C1CCN(S(=O)(=O)c2cccc(-c3cn4cc(Cl)ccc4n3)c2)CC1 | -21* | i | i | i
